Results reported in PubChem BioAssay (Tox21).
Inconclusive results are not listed. Values without a mark were called inactive. Calls of active or inactive are those of the source. The call rests on the fitted dose curve; in most records, active means well fitted cell-killing curve with a large enough effect in the repeat runs; inconclusive means weak or mixed curves, or effect the other way; inactive means no such curve, though single readings can be large or run the other way.

Experiment: qHTS assay to identify small molecule antagonists of the progesterone receptor (PR) signaling pathway - cell viability counter screen (AID 1346798); further: nearly all actives have a fitted effect of over 50% in size
Settings: PR-UAS-bla HEK293T viability, CellTiter-Glo luminescence, 16 h; series mostly up to 92.4 µM; activity change, negative = cytotoxicity: at the top concentration
Excerpt: National Center for Advancing Translational Sciences [NCATS]
NIH Chemical Genomics Center [NCGC]
U.S. Environmental Protection Agency [EPA]
National Institutes of Environmental Health Sciences [NIEHS]
National Toxicology Program [NTP]
U.S. Food and Drug Administration [FDA]
Progesterone receptor (PR), a nuclear hormone receptor, plays an important role in development, metabolic homeostasis and reproduction. It is activated by the steroid hormone progesterone. Endocrine disrupting chemicals (EDCs) and their interactions with steroid hormone receptors like PR causes disruption of normal endocrine function. To identify the compounds that inhibit PR signaling, a PR-UAS-bla GripTite cell line i.e. PR-UAS-bla HEK293T (Invitrogen, Carlsbad, CA, USA) containing a beta-lactamase reporter gene under the control of an UAS response element was used to screen Tox21 10K compound library. The cytotoxicity of the Tox21 compound library against the PR-bla cell line was tested in parallel by measuring the cell viability using CellTiter-Glo assay in the same wells.
Tox21 Assay Protocol Summary:
PR-UAS-bla HEK293T cells were dispensed at 3,000 cells/4 uL of assay medium containing 2% charcoal stripped FBS per well into black wall/clear-bottom 1536-well plates using a Multidrop Combi (ThermoFisher Scientific, Waltham, MA) dispenser. After the assay plates were incubated at a 37C and 5% CO2 for 4 hr, 23 nL of compounds dissolved in DMSO, positive controls or DMSO only was transferred to the assay plate by a Pintool station (Kalypsys, San Diego, CA), followed by addition of 1 uL of R5020 in assay medium using a Flying Reagent Dispenser (FRD, Aurora Discovery, San Diego, CA). The plates were incubated at 37C and 5% CO2 for 16 hr. Then 1 uL of LiveBLAzer B/G FRET substrate was added using a Flying Reagent Dispenser, the plates were incubated at room temperature for 2 hours, and fluorescence intensity was measured by an Envision plate reader (PerkinElmer, Shelton, CT). For cell viability readout that measures cytotoxicity, 4 uL/well of CellTiter-Glo reagent was added into the assay plates using a FRD. After 30 min incubation at room temperature, the luminescence intensity in the plates was measured using a ViewLux (PerkinElmer) plate reader.
On the % scale 0 is the no-effect control and ±100 the full control effect; potency means the concentration at half of the fitted maximal effect.

Compound | Potency | activity change, negative = cytotoxicity
CNCCCN1c2ccccc2CCc2ccccc21 | 18.8 µM (active) | –
Cc1ccc(C(C)OC(=O)C2(C)CCC(C(=O)O)C2(C)C)cc1 (stereo not given) | – | 3.74% [at 42.5 µM]
CCN(CC)c1ccc2c(-c3ccccc3C(=O)O)c3ccc(=[N+](CC)CC)cc-3oc2c1 | – | 11.5%
C[N+](C)(C)CCOC(=O)CCC(=O)OCC[N+](C)(C)C | – | 0.514% [at 42.5 µM]
CC(CC=O)c1ccccc1 (stereo not given) | – | -1.72%
CCCCCC[C@@H](O)C/C=C\CCCCCCCC(=O)OC | – | -4.78%
C=CC1CC2C=CC1C2 (stereo not given) | – | 0.148%
Nc1cc(C(=O)O)c(O)c(S(=O)(=O)O)c1 | – | -9.58%
COc1cccc(N(C)C(=S)Oc2ccc3c(c2)CCCC3)n1 | – | -27.5% [at 42.5 µM]
OCCN1CCN(CCCN2c3ccccc3C=Cc3ccccc32)CC1 | – | -25.3% [at 42.5 µM]
CCCCCCCCCCCC(=O)OC[C@@H](O)[C@H]1OC[C@H](OCCO)[C@H]1OCCO | – | 1.98%
O=C1OC(CN2CCOCC2)CN1/N=C/c1ccc([N+](=O)[O-])o1 (stereo not given) | – | -0.4% [at 42.5 µM]
Brc1c2ccccc2cc2ccccc12 | – | -26%
Brc1c2ccccc2c(Br)c2ccccc12 | – | 3.37% [at 8.39 µM]
OC(C#CCN1CCCC1)(c1ccccc1)c1ccccc1 | – | -13.7% [at 42.5 µM]
OCc1cc(C(O)CNCCCCCCOCCCCc2ccccc2)ccc1O (stereo not given) | – | 36.6% [at 42.5 µM]
O=C(O)c1ccco1 | – | -0.0179%
CCOC(=O)C(O)c1ccccc1 (stereo not given) | – | -0.348% [at 42.5 µM]
Nc1ccc(N)c2c1C(=O)c1ccccc1C2=O | 27.3 µM (active) | –
CCCC(=O)Nc1ccc(O)c(C(C)=O)c1 | – | -1.39% [at 42.5 µM]

Compound | Potency | activity change, negative = cytotoxicity
CCCCCCCCCCO[C@@H]1O[C@H](CO)[C@@H](O)[C@H](O)[C@H]1O | – | 26.6%
CC(=O)[O][Al] | – | -19.7%
CC1OC(=O)C(C)OC1=O (stereo not given) | – | 7.52%
CC1=CC[C@H](C(C)C)C=C1 | – | 0.0291%
CCCCC(CC)COC(=O)CCCCCCCCC(=O)OCC(CC)CCCC (stereo not given) | – | 7.96%
CC(COCCO)OCCO (stereo not given) | – | 4.67%
Nc1cccc(S(=O)(=O)c2cccc(N)c2)c1 | – | 12.1%
COc1ccc(C(=O)N2CCN(CC(=O)N3CCOCC3)CC2)cc1 | – | 1.19% [at 42.5 µM]
O=C(O)c1ccc(-n2nc(-c3ccccc3O)nc2-c2ccccc2O)cc1 | – | -16.2% [at 42.5 µM]
NC(=O)C(c1ccccc1)(c1ccccc1)[C@@H]1CCN(CCc2ccc3c(c2)CCO3)C1 | – | 15% [at 42.5 µM]
O=[N+]([O-])c1ccc(NCCO)c(OCCO)c1 | – | 9.66%
CCC(C)(C)CC | – | -16.5%
Nc1ccccc1S(=O)(=O)c1ccccc1 | – | 33.3%
CC[N+](C)(CC)CCOC(=O)C(O)(c1ccccc1)C1CCCCC1 (stereo not given) | – | 7.16% [at 42.5 µM]
CC1CCC(=O)C1=O (stereo not given) | – | -2.33%
C=C(C)C(=O)OCCOCC | – | 7.46%
COC(C)OC | – | 14.6%
COc1cc(Cl)c(OC)cc1N | – | -24.9%
CN(C)c1ccc(C(c2ccccc2)c2ccc(N(C)C)cc2)cc1 | – | 0.331%
Cc1cccc(Nc2ccccc2)c1 | – | -4.7%
